Screening results from PubChem BioAssay.
MITF primary – MITF inhibitors, primary screen, biochemical, AlphaScreen, human; Microphthalmia-associated transcription factor (Homo sapiens), O75030; AlphaScreen MITF homodimerization, bead proximity signal; inhibition, % at 2.6 µM; 650,000 compounds, 0.91% hits; AID 1259374, 2018; in the data active means inhibition above about 50%;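 further: 0% = vehicle wells with protein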
GPR151 activ – activators of human GPR151, primary screen, cell-based, PathHunter beta-arrestin, luminescence; G-protein coupled receptor 151 (Homo sapiens), Q8TDV0; PathHunter beta-arrestin GPR151 cells; activation, % at 11.2 µM; 650,000 compounds, 1% hits; AID 1508602, 2020; in the data active means activation above about 4.9%;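 further: 0% = median of compound wells and 100% = cells with positive control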
TEAD-YAP inh – TEAD-YAP interaction inhibition, primary screen, TEAD-YAP interaction inhibitor project, luminescence, HEK-TIYL cells | TEAD-Gal4/YAP UAS-luciferase luminescence | inhibition, % at 9.12 µM | 640,000 compounds, 1.4% hits | AID 1259422, 2018; in the data active means inhibition above about 32%;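 further: 0% = median of test compound wells and 100% = reference inhibitor wells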
FBW7 activator – FBW7 E3 ligase activators, primary screen, biochemical, AlphaScreen, human; F-box/WD repeat-containing protein 7 (Homo sapiens), Q969H0; AlphaScreen FBW7–phospho-cyclin E peptide binding, activator screen; normalized activity (activation), % at 26.1 µM; 650,000 compounds, 0.13% hits; in the data active means normalized activity above about 1.9%;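 further: purified mutant Fbw7 with reduced substrate affinity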
Target sequence (Q969H0 whole entry, looked up): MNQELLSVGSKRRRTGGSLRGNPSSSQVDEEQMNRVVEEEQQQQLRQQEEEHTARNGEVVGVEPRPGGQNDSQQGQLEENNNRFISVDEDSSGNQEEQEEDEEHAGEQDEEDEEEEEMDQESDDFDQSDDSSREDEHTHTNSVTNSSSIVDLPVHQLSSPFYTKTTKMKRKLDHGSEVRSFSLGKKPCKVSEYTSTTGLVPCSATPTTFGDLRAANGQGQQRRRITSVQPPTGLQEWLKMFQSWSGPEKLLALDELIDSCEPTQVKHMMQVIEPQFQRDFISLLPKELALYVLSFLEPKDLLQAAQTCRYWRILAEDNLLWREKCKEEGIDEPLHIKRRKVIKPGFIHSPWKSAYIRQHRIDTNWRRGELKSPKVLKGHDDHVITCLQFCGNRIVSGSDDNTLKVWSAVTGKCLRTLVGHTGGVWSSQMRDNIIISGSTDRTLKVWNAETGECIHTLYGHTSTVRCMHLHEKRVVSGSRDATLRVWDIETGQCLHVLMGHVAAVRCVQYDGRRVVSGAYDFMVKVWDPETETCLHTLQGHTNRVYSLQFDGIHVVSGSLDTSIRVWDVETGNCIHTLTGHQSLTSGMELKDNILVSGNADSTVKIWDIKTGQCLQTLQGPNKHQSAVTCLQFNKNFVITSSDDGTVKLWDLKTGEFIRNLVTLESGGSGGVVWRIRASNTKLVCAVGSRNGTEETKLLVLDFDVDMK
Numbers without * were called inactive. Rows were chosen to be rich in hits. Some 3.5% of all compounds tested hit in one or more screens of this group.

SMILES	MITF primary	GPR151 activ	TEAD-YAP inh	FBW7 activator
COCCNC(=O)CC(=O)N/N=C/c1ccccc1O	17	0	0	-2
CC(=O)c1cccc(-c2nc(NCCCN3CCCC3=O)c3ncn(-c4ccsc4)c3n2)c1	-10	1	58*	1
COC(=O)c1cc(-c2ccc(OC)cc2)no1	-3	3	-5	1.9*
O=C1c2ccccc2C(=O)N1Cc1cc(Cl)c2cccnc2c1O	9	1	9	0
C(=N\Nc1nc2ccccc2[nH]1)/c1ccccn1	46	-8	95*	-1
COC(=O)c1cc(NS(=O)(=O)c2ccc3[nH]c(=O)c(=O)[nH]c3c2)cc(C(=O)OC)c1	-7	0	9	0
N#Cc1c(SCC(=O)OCc2ccccc2)nc2c(c1-c1cccs1)CCC2	-14	0	-15	0
N#C/C(=C\c1ccc(N2CCOCC2)cc1)c1nc2ccccc2s1	15	-1	39*	0
O=C1/C(=C\C=C/c2ccc([N+](=O)[O-])o2)C(C(F)(F)F)=NN1c1ccccc1[N+](=O)[O-]	90*	1	15	1
CNC(=O)c1cccnc1Nc1cc(NC(=O)Cc2ccc(OC)cc2)ncc1C(F)(F)F	-10	3	70*	0
CCCCOc1ccc(-c2cc(C(=O)NN)c3ccccc3n2)cc1	0	0	-2	0
O=C1NC2(CCCCCC2)C(=O)N1CCOc1cccc(Br)c1	2	0	-5	0
O=C(COC(=O)c1ccccc1[N+](=O)[O-])c1ccccc1Cl	12	-2	34*	0
CCCN(C(=O)c1coc(=O)c2ccccc12)c1cccc(Cl)c1	2	0	68*	0
COc1ccccc1C1C(C#N)=C(N)Oc2cc3ccccc3cc21 (stereo not given)	4	0	37*	0
Cc1ccc(N2C(=O)/C(=C/c3ccc(N(C)C)cc3)N=C2c2ccccc2F)c(C)c1	-10	2	68*	0
Cc1ccc2c(nc3s/c(=C/c4ccc(F)cc4)c(=O)n32)c1C	0	0	1	0
CC1CCN(Cc2c(O)c3ccccc3oc2=O)CC1	18	0	-1	0
CCOC(=O)N1CCc2c(sc(NC(=O)/C=C/c3cccs3)c2C#N)C1	0	1	49*	0
Fc1ccc(Nc2nc3nonc3n3nnnc23)cc1	6	-6	46*	0
COCCNC(=O)c1ccc2c(c1)N=C(C)c1cc(Cl)ccc1S2	6	2	57*	0
FC(F)(F)c1cccc(CNc2ncnc3sccc23)c1	-13	4	46*	0
CC1CCCN(c2cc(NCCN(C)CCO)c3c4c(onc24)-c2ccccc2C3=O)C1 (stereo not given)	61*	-2	39*	-1
Cc1ccc(C)n1-c1ccccc1N	-7	2	51*	1
Oc1ccc(CCNc2nc(Nc3nccc4ccccc34)nc3c2ncn3-c2ccsc2)cc1	10	1	66*	0
SMILES	MITF primary	GPR151 activ	TEAD-YAP inh	FBW7 activator
Cc1ccc2c(c1)CN(CCNC(=O)CCc1ccco1)CC(C)O2 (stereo not given)	13	1	0	0
Cc1ccc(NC(=O)c2cc(S(=O)(=O)N3CCCCC3)ccc2F)cc1Cl	7	0	-9	1
COc1ccc(CNC(=O)c2ccc3c(c2)NC(=O)C2CCCN32)cc1 (stereo not given)	11	0	1	0
CSc1nc(N)c2c(n1)NC1=C(C(=O)CC(C)(C)C1)C2c1ccncc1 (stereo not given)	12	-1	-4	0
COc1ccc(C2C(C(=O)OC(C)C)=C(C)NC3=C2C(=O)CC(C)(C)C3)c(OC)c1OC (stereo not given)	-6	1	-7	0
CCOC(=O)COc1ccc(S(=O)(=O)Nc2ccc(Br)cc2)cc1	-2	3	4	0
CCc1cccc(CC)c1-n1ccnc1SCC(=O)NC	-12	1	-12	0
Cc1ccc2nc(-c3ccc(N)cc3O)oc2c1	5	-1	16	0
CC1=C(C(=O)Nc2cccc(F)c2)C(c2cccs2)C2=C(CC(C)(C)CC2=O)N1 (stereo not given)	-8	1	58*	0
Cn1c(=O)cc(NCCCN2CCOCC2)n(Cc2ccccc2)c1=O	-16	1	-2	0
Cc1ccnc(NC(c2ccc(Cl)cc2)c2ccc3cccnc3c2O)c1 (stereo not given)	13	1	84*	-1
CCOC(=O)C1=CN(C(C)C)C=C(C(=O)OCC)C1c1cccc(OC)c1	-42	1	-2	8.5*
COC1(C)N(c2ccc(C)cc2)CC(=Nc2ccc(C)cc2)N1c1ccc(C)cc1 (stereo not given)	9	1	38*	0
O=C(O)c1ccc(/C=C/c2ccc3cccc([N+](=O)[O-])c3n2)cc1	10	3	-14	0
Cc1cc(=O)oc2cc(OC(=O)/C=C/c3cccc(I)c3)ccc12	-6	0	-10	0
CCCC(Nc1ncnc2sccc12)c1ccccc1 (stereo not given)	-7	-1	21	0
COc1cccc(CN(CC(C)C)C(=O)Nc2ccc(-c3cn[nH]c3)cc2OC)c1	-5	-1	-2	1
CCOC(=O)C1CCCN(C2CC(=O)N(c3ccc(F)cc3)C2=O)C1 (stereo not given)	-2	0	5	0
CCOc1cc(/C=C2\SC(=Nc3ccc(C(=O)O)cc3)N(C)C2=O)ccc1O	3	2	46*	0
COc1cc(C2CC(=O)c3c([nH]c(C(=O)OCCSC)c3C)C2)cc(OC)c1OC (stereo not given)	7	5	56*	0
CCOc1ccc(C(=O)Nc2ccc(S(=O)(=O)N3CCCCC3c3cccnc3)cc2)cc1 (stereo not given)	2	1	33*	0
O=c1c2cc3ccccc3oc-2nn1-c1ccccc1	21	-1	-27	1
CCOC(=O)c1cc(CC)sc1/N=C/c1c(O)[nH]c(=O)[nH]c1=O	2	-2	2	-1
